Source: PubChem BioAssay (NCI)
Compounds without any hit were thinned out: in the full panel of roughly 83,000, 20% have a hit.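 Each cell line was grown in a 96-well plate and treated with one concentration of compound for 48 hours. Values below 10 were considered active.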 Activity calls are given as the source filed them.

Tests used:
Test in all cases: NCI-60 one-dose screen, 48 h (100 = growth as untreated, 0 = no growth, -100 = all killed)
Details in all cases: 10 µM unless noted
HT29 colon = system: HT29 colon
SNB-75 CNS = system: SNB-75 CNS
SNB-19 CNS = system: SNB-19 CNS
U251 CNS = system: U251 CNS
PC-3 prostate = system: PC-3 prostate
UACC-62 melanoma = system: UACC-62 melanoma
SK-MEL-28 melanoma = system: SK-MEL-28 melanoma
SN12C renal = system: SN12C renal
UO-31 renal = system: UO-31 renal
TK-10 renal = system: TK-10 renal
ACHN renal = system: ACHN renal
CAKI-1 renal = system: CAKI-1 renal
A498 renal = system: A498 renal
CCRF-CEM leukemia = system: CCRF-CEM leukemia
MOLT-4 leukemia = system: MOLT-4 leukemia
SR leukemia = system: SR leukemia
SK-MEL-5 melanoma = system: SK-MEL-5 melanoma
LOX IMVI melanoma = system: LOX IMVI melanoma
SK-MEL-2 melanoma = system: SK-MEL-2 melanoma
EKVX NSCLC = system: EKVX NSCLC

Measured: growth

Cc1cc(NCCCNc2ccnc3cc(Cl)ccc23)nc(N2CCN(C)CC2)n1
inactive: HT29 colon 15.2% | SNB-75 CNS 76.6% | SNB-19 CNS 115% | U251 CNS 69.7% | PC-3 prostate 51.5% | UACC-62 melanoma 33.4% | SK-MEL-28 melanoma 88.3% | SN12C renal 77.6% | UO-31 renal 58.6% | TK-10 renal 133% | ACHN renal 45.7% | CAKI-1 renal 57% | A498 renal 82.4% | CCRF-CEM leukemia 26.1% | MOLT-4 leukemia 21.2%
active: SR leukemia 0.0449%

CC1=NN(c2ccccc2Cl)C(=O)/C1=C\c1cn(S(=O)(=O)c2ccc(C)cc2)c2ccccc12
inactive: HT29 colon 122% | SNB-75 CNS 89.3% | SNB-19 CNS 114% | U251 CNS 103% | SK-MEL-5 melanoma 106% | UACC-62 melanoma 86.5% | LOX IMVI melanoma 97.4% | SK-MEL-28 melanoma 125% | SK-MEL-2 melanoma 114% | EKVX NSCLC 98% | SN12C renal 97.5% | UO-31 renal 78.2% | TK-10 renal 167% | ACHN renal 97.5% | CAKI-1 renal 87.8% | A498 renal 117% | CCRF-CEM leukemia 135% | MOLT-4 leukemia 173%

O=C(Nc1cccc2ccccc12)c1cc2c(cc1Br)OCO2
inactive: HT29 colon 101% | SNB-75 CNS 57.4% | SNB-19 CNS 86.7% | U251 CNS 103% | SK-MEL-5 melanoma 99.2% | UACC-62 melanoma 85.5% | LOX IMVI melanoma 91% | SK-MEL-28 melanoma 119% | SK-MEL-2 melanoma 130% | EKVX NSCLC 92.9% | SN12C renal 107% | UO-31 renal 99.2% | TK-10 renal 172% | ACHN renal 94.2% | CAKI-1 renal 101% | A498 renal 126% | CCRF-CEM leukemia 94.7% | MOLT-4 leukemia 91.5% | SR leukemia 71.5%

Cc1cc(NC(=O)Nc2cccc3ccccc23)no1
inactive: HT29 colon 108% | SNB-75 CNS 91.4% | SNB-19 CNS 105% | U251 CNS 93.6% | SK-MEL-5 melanoma 99% | UACC-62 melanoma 90.6% | LOX IMVI melanoma 95.9% | SK-MEL-28 melanoma 116% | SK-MEL-2 melanoma 101% | EKVX NSCLC 102% | SN12C renal 109% | UO-31 renal 89% | TK-10 renal 146% | ACHN renal 98.4% | CAKI-1 renal 104% | A498 renal 126% | CCRF-CEM leukemia 107% | MOLT-4 leukemia 106% | SR leukemia 81.2%

CSC1=Nc2c(c(C)c(-c3ccccc3)n2CCCN2CCCCC2)C2=NC(=O)C[C@H](C)N12
inactive: HT29 colon 21.4% | SNB-75 CNS 50.3% | SNB-19 CNS 20.2% | U251 CNS 11.8% | UACC-62 melanoma 53.7% | LOX IMVI melanoma 42.3% | SK-MEL-28 melanoma 43.2% | SK-MEL-2 melanoma 62.8% | EKVX NSCLC 41.9% | SN12C renal 45.5% | UO-31 renal 56.6% | TK-10 renal 48.7% | ACHN renal 66.8% | CAKI-1 renal 66.9% | A498 renal 80.8% | CCRF-CEM leukemia 20.7% | MOLT-4 leukemia 67.6%
active: SK-MEL-5 melanoma 9.86% | SR leukemia 2.43%

COc1cccc(-c2nnc(N)o2)c1
inactive: HT29 colon 100% | SNB-75 CNS 106% | SNB-19 CNS 102% | U251 CNS 97.8% | SK-MEL-5 melanoma 99.3% | UACC-62 melanoma 99.5% | LOX IMVI melanoma 94.7% | SK-MEL-28 melanoma 104% | SK-MEL-2 melanoma 107% | EKVX NSCLC 100% | SN12C renal 97.2% | UO-31 renal 97.1% | TK-10 renal 121% | ACHN renal 103% | CAKI-1 renal 98.4% | A498 renal 97.8% | CCRF-CEM leukemia 103% | MOLT-4 leukemia 110% | SR leukemia 124%

CCOC(=O)c1c2c(c(C)n1Cc1ccc(OC)cc1)-c1nc(N)ncc1CC2
inactive: HT29 colon 110% | SNB-75 CNS 103% | SNB-19 CNS 111% | U251 CNS 106% | SK-MEL-5 melanoma 110% | UACC-62 melanoma 87.3% | LOX IMVI melanoma 104% | SK-MEL-28 melanoma 112% | SK-MEL-2 melanoma 119% | EKVX NSCLC 98.8% | SN12C renal 95.3% | UO-31 renal 90% | TK-10 renal 130% | ACHN renal 106% | CAKI-1 renal 101% | A498 renal 111% | CCRF-CEM leukemia 126% | MOLT-4 leukemia 93.6%

COc1ccc(C2=NN(C(C)=O)C(c3cc(OC)c(OC)c(OC)c3)C2)cc1 (stereo not given)
inactive: HT29 colon 103% | SNB-75 CNS 96.6% | SNB-19 CNS 90.7% | U251 CNS 105% | SK-MEL-5 melanoma 92.6% | UACC-62 melanoma 101% | LOX IMVI melanoma 90.6% | SK-MEL-28 melanoma 129% | SK-MEL-2 melanoma 99% | EKVX NSCLC 95.2% | SN12C renal 109% | UO-31 renal 80% | TK-10 renal 152% | ACHN renal 104% | CAKI-1 renal 100% | A498 renal 96.5% | CCRF-CEM leukemia 75.5% | MOLT-4 leukemia 118%
active: SR leukemia -9.78%

CSc1nnc(C2=CC(=O)c3ccccc3C2=O)n1-c1ccccc1
inactive: HT29 colon 110% | SNB-75 CNS 74.8% | SNB-19 CNS 91.5% | U251 CNS 76.5% | PC-3 prostate 86.7% | UACC-62 melanoma 84.1% | SK-MEL-28 melanoma 105% | SN12C renal 104% | UO-31 renal 67.6% | TK-10 renal 121% | ACHN renal 74.9% | CAKI-1 renal 88.5% | A498 renal 99.4% | CCRF-CEM leukemia 36.8% | MOLT-4 leukemia 68.9% | SR leukemia 70.2%

O=c1cc(-c2cccnc2)oc2c1ccc1ccccc12
inactive: HT29 colon 59% | SNB-75 CNS 54.4% | SNB-19 CNS 64.7% | U251 CNS 48.8% | SK-MEL-5 melanoma 63.3% | UACC-62 melanoma 70.3% | LOX IMVI melanoma 75.5% | SK-MEL-28 melanoma 69.3% | SK-MEL-2 melanoma 110% | EKVX NSCLC 86.3% | SN12C renal 80.3% | UO-31 renal 60.5% | TK-10 renal 114% | ACHN renal 69.6% | CAKI-1 renal 72.9% | A498 renal 61.6% | CCRF-CEM leukemia 88.1% | MOLT-4 leukemia 103% | SR leukemia 39.3%

Oc1ccc(-c2nn(-c3ccccc3)cc2-c2nc3ccccc3s2)cc1
inactive: HT29 colon 112% | SNB-75 CNS 101% | SNB-19 CNS 93.9% | U251 CNS 94% | SK-MEL-5 melanoma 92.3% | UACC-62 melanoma 88.1% | LOX IMVI melanoma 78.4% | SK-MEL-28 melanoma 117% | SK-MEL-2 melanoma 135% | EKVX NSCLC 79.5% | SN12C renal 85.3% | UO-31 renal 55.4% | TK-10 renal 142% | ACHN renal 91.1% | CAKI-1 renal 82% | A498 renal 81.7% | MOLT-4 leukemia 87.8% | SR leukemia 75.4%

COc1cc(/C=C/C(=O)Nc2cccnc2Nc2cc(OC)c(OC)c(OC)c2)cc(OC)c1OC
inactive: HT29 colon 94.3% | SNB-75 CNS 82.1% | SNB-19 CNS 96.5% | U251 CNS 91.3% | SK-MEL-5 melanoma 93.6% | UACC-62 melanoma 84.4% | LOX IMVI melanoma 101% | SK-MEL-28 melanoma 103% | SK-MEL-2 melanoma 96.4% | EKVX NSCLC 92% | SN12C renal 76.1% | UO-31 renal 89.8% | TK-10 renal 116% | ACHN renal 96.5% | CAKI-1 renal 82.3% | CCRF-CEM leukemia 66.1% | MOLT-4 leukemia 94.1% | SR leukemia 92.5%

c1ccc2cc(C[n+]3ccn(CCCCCCCn4cc[n+](Cc5ccc6ccccc6c5)c4)c3)ccc2c1
active: SNB-75 CNS -2.59% | SK-MEL-5 melanoma -5.55% | A498 renal -3.36%
inactive: HT29 colon 10.4% | SNB-19 CNS 21.6% | U251 CNS 21% | UACC-62 melanoma 27.3% | LOX IMVI melanoma 40.7% | SK-MEL-28 melanoma 44.3% | SK-MEL-2 melanoma 23.4% | EKVX NSCLC 27.9% | SN12C renal 24.2% | UO-31 renal 76.7% | TK-10 renal 70.6% | ACHN renal 60.2% | CAKI-1 renal 91.9% | MOLT-4 leukemia 56.1% | SR leukemia 50.9%

O=C1/C(=C/c2ccc3cccc(Cl)c3n2)SC(=S)N1CCc1ccc(O)cc1
active: CCRF-CEM leukemia 6.53%
inactive: HT29 colon 107% | SNB-75 CNS 50.7% | SNB-19 CNS 97.5% | U251 CNS 94% | SK-MEL-5 melanoma 95.8% | UACC-62 melanoma 68.4% | LOX IMVI melanoma 80.7% | SK-MEL-28 melanoma 108% | SK-MEL-2 melanoma 101% | EKVX NSCLC 83.7% | SN12C renal 87.1% | UO-31 renal 39.8% | TK-10 renal 129% | ACHN renal 82.6% | CAKI-1 renal 51% | A498 renal 58.6% | MOLT-4 leukemia 48.9% | SR leukemia 79%

CCOC(=O)C1=NN(c2ccc(Cl)cc2)C2C3N(c4ccc(Cl)cc4)N=C(C(=O)OCC)N3c3ccccc3N12 (stereo not given)
inactive: HT29 colon 93.3% | SNB-75 CNS 91.1% | SNB-19 CNS 118% | U251 CNS 114% | SK-MEL-5 melanoma 92.7% | UACC-62 melanoma 101% | LOX IMVI melanoma 113% | SK-MEL-28 melanoma 108% | SK-MEL-2 melanoma 102% | EKVX NSCLC 104% | SN12C renal 111% | UO-31 renal 92.6% | TK-10 renal 119% | ACHN renal 121% | A498 renal 131% | MOLT-4 leukemia 47.4% | SR leukemia 40.4%

CCN(CC)CCCCNc1c2ccccc2[n+](C)c2c1[nH]c1ccccc12
active: HT29 colon 0.443% | SNB-75 CNS -49.8% | SNB-19 CNS -22.7% | U251 CNS 0.218% | SK-MEL-5 melanoma -69.9% | UACC-62 melanoma -69.6% | LOX IMVI melanoma -5.07% | SK-MEL-28 melanoma -90.4% | SK-MEL-2 melanoma -90.7% | EKVX NSCLC -20.3% | SN12C renal -2.39% | TK-10 renal -12.1% | A498 renal -11.8% | CCRF-CEM leukemia -33.1% | MOLT-4 leukemia -4.88% | SR leukemia -37.3%
inactive: UO-31 renal 22.2% | ACHN renal 27.9% | CAKI-1 renal 81%

COc1ccc(OC)c(NC(=O)c2cc3oc4ccccc4c3cc2O)c1
inactive: HT29 colon 100% | SNB-75 CNS 84% | SNB-19 CNS 92.7% | U251 CNS 120% | SK-MEL-5 melanoma 91.1% | UACC-62 melanoma 79.7% | LOX IMVI melanoma 109% | SK-MEL-28 melanoma 101% | SK-MEL-2 melanoma 96.1% | EKVX NSCLC 75.9% | SN12C renal 95% | UO-31 renal 79.8% | TK-10 renal 135% | ACHN renal 98.7% | CAKI-1 renal 74.7% | A498 renal 121% | CCRF-CEM leukemia 99.4% | MOLT-4 leukemia 117% | SR leukemia 127%
